# Assay results published in the OligoGym collection.
# Target: AACS
# Test: pooled miR-30 sensor sort-seq; sequence = guide strand
# Details: shRNA
# Further: reference of the scale not given here.
row,Sequence,sensor-assay potency score (higher = more potent)
1,TGATTCTGCAGTAGTCGCCATG,-0.951
2,TTGGAATCTTTGAAAGGTCTAT,0.0735
3,TACAGATCCAGGGTCTCGGGGT,-0.361
4,TCTGTCATTCTCTTTGTGCCGC,0.211
5,TTTTCTGCATAGTTGAGCCGAC,-0.296
6,TAGCACAGGAGGATGTCACTGC,0.828
7,TTACAGTGCACACGGGTGCGGC,-0.808
8,TTTGACGGCAACTTCCACTTTC,-0.286
9,TTTCGATGTGTCCACAACCTCA,-1.33
10,TAGGCCTTTAACCACCTGCTGC,-1.19
11,TTGATTCTGCAGTAGTCGCCAT,0.104
12,TTGAGGGTGCCGTCACTCCGGC,-1.01

# Target: AADACL2
# Test: as above
# Details: shRNA
row,Sequence,sensor-assay potency score (higher = more potent)
1,TTGGCAAGTACAATCGTACTGG,0.407
2,TAACTGAGAATCATTGGCCAAC,-1.39
3,TTCAGCATCATTCTGCACCTGT,0.443
4,TTTTGTAAGAATTTTTTCCAAA,-1.07
5,TTTTTGGCAAGTACAATCGTAC,-0.474
6,TACAACAACAGCATCAAGCGTG,-0.148
7,TAAATGTACAAGTTTTAGCGAT,-0.754
8,TTGTAACATACATAAGTCCATC,-1.14
9,TAAACAGATGTCTTGACTCCAG,-0.578
10,TAACATACATAAGTCCATCATC,-1.34
11,TATCTCTTATCCTAAGACCTAG,-0.412
12,TTTTATTTCAGCATCATTCTGC,0.839

# Target: AADACL3
# Test: as above
# Details: shRNA
row,Sequence,sensor-assay potency score (higher = more potent)
1,TTACTTCCAAGTAAGCAGCTTC,0.308
2,TAGCAGATGAAACTCCAGGTGA,-0.205
3,TAGATCAGGATCTGAGCCCGGA,0.297
4,TTTCATGATGACCTCTTGCCAG,-1.07
5,TATGCTTAGGTAACTTGCGGTA,-0.306
6,TTGTTGACAAACCACTGCGGCT,-1.56
7,TACAACAGTGAATTGTCCCGGA,0.727
8,TATGTCATCTTCTGCAATCAGG,-1.03
9,ATCCGTGACCACAACATCGGGA,0.0942
10,TTATGCTTAGGTAACTTGCGGT,0.0464
11,TTTTCTTGTACAACAGTGAATT,-1.64
12,TTCATGATGACCTCTTGCCAGG,-1.37

# Target: AATK
# Test: as above
# Details: shRNA
row,Sequence,sensor-assay potency score (higher = more potent)
1,TCGGTAGGGATTCTTCTCGTTG,-0.77
2,ATAGTCACCAATCTTCACCGTC,0.047
3,AACTGCATCACCTCGTACCAGC,-1.29
